Common to all, as to assay: PBM; 200 nM protein, PBS
Holding throughout (conditions): dsDNA, one strand shown

Test [1] concerns the target CRX (Homo sapiens, UniProt O43186 26-111).
Test [2] addresses CRX (Homo sapiens, UniProt O43186 26-111, E42D).
The target of test [3] is PITX2 (Homo sapiens, UniProt Q99697 72-157).
Test [4] deals with PROP1 (Homo sapiens, UniProt O75360 56-141).
The target in test [5] is PROP1 (Homo sapiens, UniProt O75360 56-141, R99H).
Test [6] addresses PROP1 (Homo sapiens, UniProt O75360 56-141, F88S).
Test [7] deals with CRX (Homo sapiens, UniProt O43186 26-111, R41L).
Chain of CRX (Homo sapiens, UniProt O43186 26-111, R41L) (O43186 26-111 R41L): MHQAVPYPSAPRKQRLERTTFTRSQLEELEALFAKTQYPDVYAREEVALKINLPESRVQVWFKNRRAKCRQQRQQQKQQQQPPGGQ
Test [8] has as its target T1, NKX2-6 (Homo sapiens, UniProt A6NCS4 118-204).
T1 sequence: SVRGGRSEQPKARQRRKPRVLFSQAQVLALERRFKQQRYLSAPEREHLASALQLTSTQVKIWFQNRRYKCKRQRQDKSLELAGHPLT

The target in test [9] is T2, NKX2-6 (Homo sapiens, UniProt A6NCS4 118-204, F151L).
T2 sequence: T1 sequence with F34L

Test [10] concerns the target MSX2 (Homo sapiens, UniProt P35548 130-214, R199I).
Test [11] concerns the target MSX2 (Homo sapiens, UniProt P35548 130-214).
The target in test [12] is MSX2 (Homo sapiens, UniProt P35548 130-214, F161Y).
Chain of MSX2 (Homo sapiens, UniProt P35548 130-214, F161Y) (P35548 130-214 F161Y): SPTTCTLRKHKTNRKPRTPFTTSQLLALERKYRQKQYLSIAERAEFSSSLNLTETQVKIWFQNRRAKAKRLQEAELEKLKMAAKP
The target in test [13] is VAX1 (Homo sapiens, UniProt Q5SQQ9 86-172).
Chain of VAX1 (Homo sapiens, UniProt Q5SQQ9 86-172) (Q5SQQ9 86-172): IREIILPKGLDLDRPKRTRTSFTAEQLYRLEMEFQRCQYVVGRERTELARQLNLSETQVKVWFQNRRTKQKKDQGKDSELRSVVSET
The target in test [14] is VAX1 (Homo sapiens, UniProt Q5SQQ9 86-172, T142I).
Chain of VAX1 (Homo sapiens, UniProt Q5SQQ9 86-172, T142I) (Q5SQQ9 86-172 T142I): as the sequence (Q5SQQ9 86-172) above, with T57I counted along it
Test [15] deals with VAX1 (Homo sapiens, UniProt Q5SQQ9 86-172, K157R).
Chain of VAX1 (Homo sapiens, UniProt Q5SQQ9 86-172, K157R) (Q5SQQ9 86-172 K157R): as the sequence (Q5SQQ9 86-172) above, with K72R counted along it
In test [16] the target is ALX3 (Homo sapiens, UniProt O95076 139-225, N203Q).
Chain of ALX3 (Homo sapiens, UniProt O95076 139-225, N203Q) (O95076 139-225 N203Q): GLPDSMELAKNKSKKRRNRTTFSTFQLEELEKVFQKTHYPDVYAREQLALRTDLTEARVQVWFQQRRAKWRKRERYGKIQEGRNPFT
In test [17] the target is ALX3 (Homo sapiens, UniProt O95076 139-225).
Chain of ALX3 (Homo sapiens, UniProt O95076 139-225) (O95076 139-225): as the sequence (O95076 139-225 N203Q) above, with Q65N counted along it
In test [18] the target is ALX3 (Homo sapiens, UniProt O95076 139-225, L168Q).
Chain of ALX3 (Homo sapiens, UniProt O95076 139-225, L168Q) (O95076 139-225 L168Q): as the sequence (O95076 139-225 N203Q) above, with L30Q, Q65N counted along it
The target in test [19] is ALX3 (Homo sapiens, UniProt O95076 139-225, L168V).
Chain of ALX3 (Homo sapiens, UniProt O95076 139-225, L168V) (O95076 139-225 L168V): as the sequence (O95076 139-225 N203Q) above, with L30V, Q65N counted along it
The target of test [20] is ALX3 (Homo sapiens, UniProt O95076 139-225, N203S).
Chain of ALX3 (Homo sapiens, UniProt O95076 139-225, N203S) (O95076 139-225 N203S): as the sequence (O95076 139-225 N203Q) above, with Q65S counted along it
Test [21] has as its target HOXD13 (Homo sapiens, UniProt P35453 263-343, T313R).
For test [22], the target named is HOXD13 (Homo sapiens, UniProt P35453 263-343).
Chain of HOXD13 (Homo sapiens, UniProt P35453 263-343) (P35453 263-343): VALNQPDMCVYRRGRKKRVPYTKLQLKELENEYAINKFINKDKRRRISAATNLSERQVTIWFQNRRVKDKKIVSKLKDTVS
In test [23] the target is HOXD13 (Homo sapiens, UniProt P35453 263-343, T313A).
Chain of HOXD13 (Homo sapiens, UniProt P35453 263-343, T313A) (P35453 263-343 T313A): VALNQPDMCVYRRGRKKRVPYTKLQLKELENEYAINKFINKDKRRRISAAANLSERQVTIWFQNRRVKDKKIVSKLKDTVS

Residue numbers refer to the chain shown, from its start.

Chain of CRX (Homo sapiens, UniProt O43186 26-111) (O43186 26-111): as the sequence (O43186 26-111 R41L) above, with L16R counted along it
Chain of CRX (Homo sapiens, UniProt O43186 26-111, E42D) (O43186 26-111 E42D): as the sequence (O43186 26-111 R41L) above, with L16R, E17D counted along it
Chain of PROP1 (Homo sapiens, UniProt O75360 56-141) (O75360 56-141): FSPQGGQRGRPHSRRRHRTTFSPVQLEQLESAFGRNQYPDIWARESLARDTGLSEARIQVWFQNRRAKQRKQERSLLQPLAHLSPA
Chain of PROP1 (Homo sapiens, UniProt O75360 56-141, F88S) (O75360 56-141 F88S): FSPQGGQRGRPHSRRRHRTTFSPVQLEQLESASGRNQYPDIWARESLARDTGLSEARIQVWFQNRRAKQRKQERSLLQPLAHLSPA
Chain of HOXD13 (Homo sapiens, UniProt P35453 263-343, T313R) (P35453 263-343 T313R): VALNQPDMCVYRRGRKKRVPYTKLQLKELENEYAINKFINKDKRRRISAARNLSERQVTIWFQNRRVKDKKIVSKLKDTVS
Chain of MSX2 (Homo sapiens, UniProt P35548 130-214, R199I) (P35548 130-214 R199I): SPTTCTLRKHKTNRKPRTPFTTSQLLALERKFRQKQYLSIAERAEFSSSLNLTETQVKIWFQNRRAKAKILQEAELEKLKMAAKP
Chain of PROP1 (Homo sapiens, UniProt O75360 56-141, R99H) (O75360 56-141 R99H): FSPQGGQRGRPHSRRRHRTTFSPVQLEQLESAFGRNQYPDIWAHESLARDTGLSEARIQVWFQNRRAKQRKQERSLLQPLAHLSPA
Chain of MSX2 (Homo sapiens, UniProt P35548 130-214) (P35548 130-214): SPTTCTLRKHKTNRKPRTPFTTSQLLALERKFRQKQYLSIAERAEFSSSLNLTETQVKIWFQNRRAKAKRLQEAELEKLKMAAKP

On to CATAATCC, for which the binding signal is 13.4 upbm affinity estimate (log intensity, higher = more binding, comparable within an allelic series) in [1]; 13.4 upbm affinity estimate (log intensity, higher = more binding, comparable within an allelic series) in test [2]; 13.1 upbm affinity estimate (log intensity, higher = more binding, comparable within an allelic series) in [3]; 8.29 upbm affinity estimate (log intensity, higher = more binding, comparable within an allelic series) in test [4]; 7.92 upbm affinity estimate (log intensity, higher = more binding, comparable within an allelic series) in test [5]; 7.15 upbm affinity estimate (log intensity, higher = more binding, comparable within an allelic series) in test [6]. Also, in test [7], the binding signal was 13.4 upbm affinity estimate (log intensity, higher = more binding, comparable within an allelic series).

Turning to CGTCTGTC, the binding signal was 8.37 upbm affinity estimate (log intensity, higher = more binding, comparable within an allelic series) in [1]; 8.33 upbm affinity estimate (log intensity, higher = more binding, comparable within an allelic series) in test [2]; 9.53 upbm affinity estimate (log intensity, higher = more binding, comparable within an allelic series) in [8]; 9.5 upbm affinity estimate (log intensity, higher = more binding, comparable within an allelic series) in test [9]; 8.42 upbm affinity estimate (log intensity, higher = more binding, comparable within an allelic series) in test [7].

Turning to AGATTAAG, the binding signal in test [1] was 13.1 upbm affinity estimate (log intensity, higher = more binding, comparable within an allelic series); in test [2], 13 upbm affinity estimate (log intensity, higher = more binding, comparable within an allelic series); in test [3] it was 12.6 upbm affinity estimate (log intensity, higher = more binding, comparable within an allelic series); in test [7] it was 12.6 upbm affinity estimate (log intensity, higher = more binding, comparable within an allelic series).

With CGGGATTA, the binding signal in test [1] was 13.4 upbm affinity estimate (log intensity, higher = more binding, comparable within an allelic series); in [2] it was 13.4 upbm affinity estimate (log intensity, higher = more binding, comparable within an allelic series); in [3], 13.3 upbm affinity estimate (log intensity, higher = more binding, comparable within an allelic series); in test [7], 13.3 upbm affinity estimate (log intensity, higher = more binding, comparable within an allelic series).

Take TGGATTAA: the binding signal was 13.4 upbm affinity estimate (log intensity, higher = more binding, comparable within an allelic series) in [1]; 13.5 upbm affinity estimate (log intensity, higher = more binding, comparable within an allelic series) in test [2]; 13.3 upbm affinity estimate (log intensity, higher = more binding, comparable within an allelic series) in test [3]; 13.2 upbm affinity estimate (log intensity, higher = more binding, comparable within an allelic series) in [7].

As to ACGCCAGC, the binding signal in test [1] was 8.41 upbm affinity estimate (log intensity, higher = more binding, comparable within an allelic series); in test [2], 8.28 upbm affinity estimate (log intensity, higher = more binding, comparable within an allelic series); in [8] it was 9.57 upbm affinity estimate (log intensity, higher = more binding, comparable within an allelic series); in test [9], 9.3 upbm affinity estimate (log intensity, higher = more binding, comparable within an allelic series); in test [7] it was 8.46 upbm affinity estimate (log intensity, higher = more binding, comparable within an allelic series).

Turning to CGGGGTGC, the binding signal is 8.16 upbm affinity estimate (log intensity, higher = more binding, comparable within an allelic series) in [1]; 8.25 upbm affinity estimate (log intensity, higher = more binding, comparable within an allelic series) in test [2]; 9.55 upbm affinity estimate (log intensity, higher = more binding, comparable within an allelic series) in test [10]; 9.66 upbm affinity estimate (log intensity, higher = more binding, comparable within an allelic series) in [11]; 9.67 upbm affinity estimate (log intensity, higher = more binding, comparable within an allelic series) in test [12]; 8.31 upbm affinity estimate (log intensity, higher = more binding, comparable within an allelic series) in [7].

Take AGTTAATC: the binding signal in test [1] was 12.7 upbm affinity estimate (log intensity, higher = more binding, comparable within an allelic series); in test [2] it was 12.7 upbm affinity estimate (log intensity, higher = more binding, comparable within an allelic series); in test [3] it was 12.3 upbm affinity estimate (log intensity, higher = more binding, comparable within an allelic series); in test [7] it was 12.4 upbm affinity estimate (log intensity, higher = more binding, comparable within an allelic series).

Regarding CTAATCTC, the binding signal in test [1] was 13 upbm affinity estimate (log intensity, higher = more binding, comparable within an allelic series); in [2], 13 upbm affinity estimate (log intensity, higher = more binding, comparable within an allelic series); in [3] it was 12.6 upbm affinity estimate (log intensity, higher = more binding, comparable within an allelic series); in test [4] it was 8.84 upbm affinity estimate (log intensity, higher = more binding, comparable within an allelic series); in test [6], 7.25 upbm affinity estimate (log intensity, higher = more binding, comparable within an allelic series); in test [7] it was 12.7 upbm affinity estimate (log intensity, higher = more binding, comparable within an allelic series).

Consider CCCAGTCC, for which the binding signal in [1] is 8.2 upbm affinity estimate (log intensity, higher = more binding, comparable within an allelic series); in test [2] it was 8.28 upbm affinity estimate (log intensity, higher = more binding, comparable within an allelic series); in test [8] it was 9.59 upbm affinity estimate (log intensity, higher = more binding, comparable within an allelic series); in [13] it was 7.25 upbm affinity estimate (log intensity, higher = more binding, comparable within an allelic series); in test [9], 9.36 upbm affinity estimate (log intensity, higher = more binding, comparable within an allelic series); in [14] it was 7.27 upbm affinity estimate (log intensity, higher = more binding, comparable within an allelic series). Also, the binding signal in test [7] is 8.25 upbm affinity estimate (log intensity, higher = more binding, comparable within an allelic series); in test [15], 7.03 upbm affinity estimate (log intensity, higher = more binding, comparable within an allelic series).

On to AGGTGCGG, for which the binding signal in test [1] was 8.42 upbm affinity estimate (log intensity, higher = more binding, comparable within an allelic series); in [2] it was 8.46 upbm affinity estimate (log intensity, higher = more binding, comparable within an allelic series); in test [16], 7.78 upbm affinity estimate (log intensity, higher = more binding, comparable within an allelic series); in [17], 7.66 upbm affinity estimate (log intensity, higher = more binding, comparable within an allelic series); in test [18], 7.81 upbm affinity estimate (log intensity, higher = more binding, comparable within an allelic series); in [19] it was 7.75 upbm affinity estimate (log intensity, higher = more binding, comparable within an allelic series). The binding signal in test [7] is 8.35 upbm affinity estimate (log intensity, higher = more binding, comparable within an allelic series); in test [20] it was 7.79 upbm affinity estimate (log intensity, higher = more binding, comparable within an allelic series).

Turning to TAATCCCA, the binding signal in test [1] is 13.4 upbm affinity estimate (log intensity, higher = more binding, comparable within an allelic series); in test [2], 13.4 upbm affinity estimate (log intensity, higher = more binding, comparable within an allelic series); in test [3], 13.4 upbm affinity estimate (log intensity, higher = more binding, comparable within an allelic series); in test [7] it was 13.3 upbm affinity estimate (log intensity, higher = more binding, comparable within an allelic series).

For the sequence ACCTCCCA, the binding signal in test [1] was 8.37 upbm affinity estimate (log intensity, higher = more binding, comparable within an allelic series); in [2] it was 8.4 upbm affinity estimate (log intensity, higher = more binding, comparable within an allelic series); in [3] it was 8.05 upbm affinity estimate (log intensity, higher = more binding, comparable within an allelic series); in [7], 8.28 upbm affinity estimate (log intensity, higher = more binding, comparable within an allelic series).

On to CACGCTCC, for which the binding signal in [1] was 8.3 upbm affinity estimate (log intensity, higher = more binding, comparable within an allelic series); in [2], 8.47 upbm affinity estimate (log intensity, higher = more binding, comparable within an allelic series); in test [21], 9.56 upbm affinity estimate (log intensity, higher = more binding, comparable within an allelic series); in test [22], 9.55 upbm affinity estimate (log intensity, higher = more binding, comparable within an allelic series); in test [23] it was 9.79 upbm affinity estimate (log intensity, higher = more binding, comparable within an allelic series); in [7], 8.41 upbm affinity estimate (log intensity, higher = more binding, comparable within an allelic series).

The values above are taken from publication PMC11006913.
